Screening results deposited in PubChem by National Center for Advancing Translational Sciences (NCATS).
Only some compounds are listed: those with a hit (about 18% of all), similar ones and a draw of the others.
PLK1 PBD block – blocks phosphopeptide binding to human PLK1 polo-box domain; P53350; Plk1 PBD binding of FITC phosphopeptide, fluorescence polarization; Potency, µM, most hits filed as inhibitors; hit rate 2.8% among 360,000; AID 720504; note: series mostly up to about 57 µM; nearly all actives have a fitted effect of over 65% in size
DT40 TDP1 no CPT – qHTS for Inhibitors of human tyrosyl-DNA phosphodiesterase 1 (TDP1): qHTS in cells in absence of CPT; DT40 Tdp1-/- hTDP1 cells, no CPT, ATP luminescence, 48 h; Potency, µM (top dose mostly 46.2 µM), hits mostly inhibitors; hit rate 15% among 420,000; AID 686978, 2013; note: nearly all actives have a fitted effect of over 55% in size
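Camptothecin absent (DMSO only). Human TDP1-complemented DT40 knockout cells, 400 cells/well, 37 °C for minimum 48 hr; ATP measured via CellTiter-Glo, 30 min dark incubation, luminescence.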
TDP1 inh – TDP1 (human) enzyme inhibition. recombinant TDP1, AlphaScreen DNA substrate cleavage. hit rate 0.28% among 350,000. Potency, µM (series often up to 130 µM), most hits filed as inhibitors. AID 485290; note: nearly all actives have a fitted effect of over 40% in size
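Here, a 5' biotin and 3' phosphotyrosine-FITC DNA oligonucleotide reports Tdp1 activity: intact substrate bridges AlphaScreen beads, while cleavage leaves a 3' phosphate and drops signal. All incubations at room temperature.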
DT40 TDP1 CPT – DT40-hTDP1 cell growth loss with CPT | chicken DT40 Tdp1-/-;hTDP1 cells + 20 nM CPT, ATP luminescence, 48 h | Potency, µM (top dose mostly 46.2 µM), actives largely listed as inhibitors | hit rate 12% among 420,000 | AID 686979; note: nearly all actives have a fitted effect of over 55% in size
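Chicken DT40 Tdp1-/- cells complemented with human TDP1, 400 cells/well, exposed to compounds plus 20 nM camptothecin for at least 48 h at 37 C; viability read as ATP content by CellTiter-Glo luminescence.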
KAT2A inh – inhibitors of human GCN5L2 histone acetyltransferase; GCN5L2 HAT assay, ThioGlo1 CoA-SH fluorescence; Potency, µM (top dose mostly 58.9 µM), actives largely listed as inhibitors; AID 504327; hit rate 0.21% among 390,000
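qHTS, 1536-well. 20nM enzyme, pH 7.5 HEPES/EDTA/Tween-20 buffer; 15 min compound preinc., RT. Start: 75uM H3(1-25), 70uM AcCoA, 50uM ThioGlo1. Read Ex340/Em540 at t=0 (autofluorescence flag) and t=20 min.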
VDR inh – blocks the human vitamin D receptor | VDR-SRC2-3 peptide fluorescence polarization, 2 h | P11473 | hit rate 0.93% among 400,000 | Potency, µM, most hits filed as inhibitors
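FP read-out; VDR + SRC2-3 coactivator peptide; 23 nl compound by pintool; 2 h RT incubation; reagents held at 4 deg C, protected from light.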
Of the large screens only hits and unclear results are named; the others gave an inactive call. Calls come from the whole dose curve; as a rule, active = well fitted curve in the direction sought with a large enough effect; inconclusive = small, poorly fitted or top-dose-only effect, or another doubt; inactive = no such curve, though single readings can be large; an effect the other way counts as inactive or inconclusive.

CCc1ccc(S(=O)(=O)c2cn(CC)c3cc(N4CCOCC4)c(F)cc3c2=O)cc1	DT40 TDP1 no CPT inconclusive, DT40 TDP1 CPT 15µM (no result: PLK1 PBD block)
Cc1ccccc1C1CC(c2ccccc2)Nc2ncnn21 (configuration not stated)	DT40 TDP1 no CPT inconclusive, DT40 TDP1 CPT inconclusive
CCCC(=O)NC(c1ccc(Cl)cc1)c1ccc2cccnc2c1O (configuration not stated)	DT40 TDP1 no CPT 4.1µM, DT40 TDP1 CPT 4.1µM (no result: TDP1 inh)
COc1ccc(CN2CCOc3ccc(CN4CCN(CCO)CC4)cc3C2)c2ccccc12	DT40 TDP1 no CPT inconclusive (no result: PLK1 PBD block, TDP1 inh, KAT2A inh, VDR inh)
Cc1noc(C)c1-c1cncnc1NCCN1CCOCC1	VDR inh inconclusive (no result: PLK1 PBD block, TDP1 inh)
COC(=O)C1=C(C(=O)OC)[C@@H]2N(C)c3ccccc3[C@@]23C[C@@H](C(=O)OC)N(C(=O)CC(C)C)C3=N1	DT40 TDP1 no CPT inconclusive, DT40 TDP1 CPT inconclusive
CC1CCCN(Cc2c(O)ccc3c(=O)c(-c4ccc(Cl)cc4)c(C(F)(F)F)oc23)C1 (configuration not stated)	none (no result: PLK1 PBD block, TDP1 inh)
CC(C)C(=O)NC(=S)/C=C1/N(C)c2ccccc2C1(C)C	DT40 TDP1 no CPT 8.2µM, DT40 TDP1 CPT 18.4µM, KAT2A inh inconclusive
CC1CC(C)CN(C(=O)/C(=C\c2ccccc2)c2ccccc2)C1 (configuration not stated)	DT40 TDP1 no CPT 13µM, DT40 TDP1 CPT 16.4µM
N#Cc1ccc(Sc2ccccn2)c([N+](=O)[O-])c1	DT40 TDP1 no CPT inconclusive, DT40 TDP1 CPT inconclusive
O=C(NC1CCCCC1)c1ccc(CSc2nc3ccncc3n2Cc2cccc(F)c2)cc1	DT40 TDP1 no CPT 18µM, DT40 TDP1 CPT inconclusive (no result: PLK1 PBD block)
C=CCc1cc(C=O)cc(OC)c1OCc1ccc(Cl)cc1	DT40 TDP1 no CPT 18µM, DT40 TDP1 CPT inconclusive
Cc1ccccc1NC(=O)c1ccc(NS(=O)(=O)c2cc(C(C)(C)C)cc(C)c2C)cc1	DT40 TDP1 no CPT 15µM, DT40 TDP1 CPT inconclusive
COc1ccc(CCNC(=O)c2cc(Nc3ccccc3)nc3ccccc23)cc1OC	DT40 TDP1 no CPT 8.2µM, DT40 TDP1 CPT 9.2µM, KAT2A inh inconclusive (no result: PLK1 PBD block)
Cc1cc2ccccc2cc1CN1CCCCC1	none
CC1CCN(Cc2c(C(=O)N3CCc4ccccc4C3)nc3ccc(Cl)cn23)CC1	DT40 TDP1 no CPT inconclusive, DT40 TDP1 CPT 21µM
COC(=O)[C@@]12C[C@@H](CC(=O)NCC3CCCCC3)C(=O)N(Cc3cccc4ccccc34)C1=CCC(C)(C)C2	DT40 TDP1 no CPT 16µM, DT40 TDP1 CPT 21µM (no result: TDP1 inh, KAT2A inh, VDR inh)
Clc1cccc(-n2ncc3c(NCCCn4ccnc4)ncnc32)c1	DT40 TDP1 no CPT inconclusive, DT40 TDP1 CPT 21µM (no result: PLK1 PBD block)
Cc1c(Cc2ccccc2)c(=O)oc2c(C)c(OCC(=O)N[C@@H](Cc3ccccc3)C(=O)O)ccc12	PLK1 PBD block inconclusive, VDR inh inconclusive (no result: TDP1 inh)
CCO[C@@H]1OC(C(=O)N2CCN(Cc3ccccc3)CC2)=C[C@H](c2coc3ccccc3c2=O)[C@H]1CCCO	DT40 TDP1 no CPT 7.3µM, DT40 TDP1 CPT 8.2µM
COc1ccc(NC(=O)C2(c3cccs3)CCOCC2)cc1Cl	DT40 TDP1 no CPT inconclusive (no result: PLK1 PBD block)
COc1ccc(C(CCNCc2ccc(OC)c(OC)c2)c2ccc(F)cc2)cc1 (configuration not stated)	none (no result: TDP1 inh)
O=C(NNC(=O)c1ccc(F)c(S(=O)(=O)N2CCOCC2)c1)c1ccc([N+](=O)[O-])cc1	DT40 TDP1 no CPT inconclusive, DT40 TDP1 CPT inconclusive
COc1ccc(NC(=O)CN(C)S(=O)(=O)c2ccc3c(c2)c(=O)n(C)c(=O)n3C)cc1	DT40 TDP1 no CPT inconclusive, DT40 TDP1 CPT inconclusive
COc1cccc(CN(Cc2ccccc2F)S(=O)(=O)c2ccc(S(=O)(=O)NCc3ccccc3)cc2)c1	DT40 TDP1 no CPT inconclusive, DT40 TDP1 CPT inconclusive
COc1ccc(CNS(=O)(=O)c2ccc(N3CCCC3)cc2Br)cc1	PLK1 PBD block 24µM, DT40 TDP1 no CPT inconclusive, DT40 TDP1 CPT inconclusive, VDR inh inconclusive
CC(C)Oc1ccc(C(CCNCc2ccc(O)cc2)c2ccccc2)cc1 (configuration not stated)	DT40 TDP1 no CPT 4.11µM, DT40 TDP1 CPT 5.8µM (no result: TDP1 inh)
COc1ccc(C(CC(=O)NCc2ccccc2Cl)N2Cc3ccccc3C2=O)cc1OC (configuration not stated)	DT40 TDP1 no CPT inconclusive (no result: PLK1 PBD block)
Cc1ccn2c(Nc3ccccc3C)c(-c3ccc(N4CCOCC4)cc3)nc2c1	DT40 TDP1 no CPT inconclusive, DT40 TDP1 CPT 18µM, KAT2A inh inconclusive (no result: PLK1 PBD block)
CCC(C)Oc1nc(C)cc(C)c1S(=O)(=O)c1ccccc1C (configuration not stated)	DT40 TDP1 no CPT 16.4µM, DT40 TDP1 CPT inconclusive
CN(c1cccc(NC(=O)CSc2ccc(Cl)cc2)c1)S(C)(=O)=O	PLK1 PBD block inconclusive, DT40 TDP1 no CPT 11.2µM, DT40 TDP1 CPT 10µM
Cc1cnc(C(=O)OCC(=O)Nc2ccc(C)c(S(=O)(=O)N3CCOCC3)c2)cn1	none
CCn1ncc(S(=O)(=O)NCc2ccccc2Cl)c1C	none
Cc1ccc(NC(=O)CSc2nnc3scc(-c4ccc(Cl)cc4)n23)cc1	none (no result: PLK1 PBD block, TDP1 inh)
Cc1ccc2nc(-c3ccc(NC(=O)Cc4cccs4)cc3)[nH]c2c1	DT40 TDP1 no CPT inconclusive, DT40 TDP1 CPT 23.1µM
N#C/C(=C\c1ccccc1)C(=O)NNS(=O)(=O)c1ccc(Br)cc1	PLK1 PBD block 21.2µM, VDR inh 44.7µM
